Reference: article PMC8384837, “Expanding the binding specificity for RNA recognition by a PUF domain”
Residue numbers refer to the chain shown, from its start.

Key:
Assay in all cases: yeast three-hybrid, YBZ-1, SC-Leu-His + 0.5 mM 3-AT, 4 days
Details in all cases: tags: N-Gal4 AD-HA kept; label: inside an RPR1-promoter hybrid RNA with tandem MS2 sites; ssRNA
PUM1 PUF domain R6-DWE = target: T1, PUM1 PUF domain R6-DWE (Homo sapiens, UniProt Q14671 828-1176, N1043D;Y1044W;Q1047E)
T1 sequence: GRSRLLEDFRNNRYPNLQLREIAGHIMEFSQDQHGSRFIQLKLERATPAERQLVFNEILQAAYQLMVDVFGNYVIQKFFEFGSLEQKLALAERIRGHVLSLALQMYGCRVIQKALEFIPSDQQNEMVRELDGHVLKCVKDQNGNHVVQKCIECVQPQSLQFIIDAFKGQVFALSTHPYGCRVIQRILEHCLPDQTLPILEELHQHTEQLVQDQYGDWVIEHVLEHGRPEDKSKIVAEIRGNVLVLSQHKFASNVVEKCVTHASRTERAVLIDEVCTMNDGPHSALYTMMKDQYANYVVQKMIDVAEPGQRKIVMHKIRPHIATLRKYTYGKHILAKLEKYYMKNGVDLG
Procedure, shortened: (§1)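 The interaction score is the logarithmic change in variant frequency from input to selection. It uses log2, with a pseudocount of 1 for absent variants, and frequencies came from PCR-amplified, Illumina-sequenced repeat regions. The libraries were Pumilio-1 PUF domains randomized at the three base-contacting residues per repeat, co-expressed with matching RNA elements in strain YBZ-1 (LexA–MS2 coat fusion, HIS3 reporter). Plating lasted four days on SC-Leu (input) or SC-Leu-His + 0.5 mM 3-AT (selection).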

PUM1 PUF domain R6-VYL = target: T2, PUM1 PUF domain R6-VYL (Homo sapiens, UniProt Q14671 828-1176, N1043V;Q1047L)
T2 sequence: T1 sequence with D216V, W217Y, E220L
Procedure, shortened: as §1

PUM1 PUF domain R5-QVI = PUM1 PUF domain R5-QVI (Homo sapiens, UniProt Q14671 828-1176, C1007Q;R1008V;Q1011I)
Procedure, shortened: as §1

PUM1 PUF domain R5-RMC = PUM1 PUF domain R5-RMC (Homo sapiens, UniProt Q14671 828-1176, C1007R;R1008M;Q1011C)
Procedure, shortened: as §1

PUM1 PUF domain R5-PRD = PUM1 PUF domain R5-PRD (Homo sapiens, UniProt Q14671 828-1176, C1007P;Q1011D)
Procedure, shortened: as §1

PUM1 PUF domain R5-TAR = PUM1 PUF domain R5-TAR (Homo sapiens, UniProt Q14671 828-1176, C1007T;R1008A;Q1011R)
Procedure, shortened: as §1

PUM1 PUF domain R5-RAK = PUM1 PUF domain R5-RAK (Homo sapiens, UniProt Q14671 828-1176, C1007R;R1008A;Q1011K)
Procedure, shortened: as §1

PUM1 PUF domain R4-WGT = PUM1 PUF domain R4-WGT (Homo sapiens, UniProt Q14671 828-1176, N971W;H972G;Q975T)
Procedure, shortened: as §1

PUM1 PUF domain R4-NRV = PUM1 PUF domain R4-NRV (Homo sapiens, UniProt Q14671 828-1176, H972R;Q975V)
Procedure, shortened: as §1

PUM1 PUF domain R4-WGR = PUM1 PUF domain R4-WGR (Homo sapiens, UniProt Q14671 828-1176, N971W;H972G;Q975R)
Procedure, shortened: as §1

PUM1 PUF domain R1-QVR = PUM1 PUF domain R1-QVR (Homo sapiens, UniProt Q14671 828-1176, S863Q;R864V;Q867R)
Procedure, shortened: as §1

PUM1 PUF domain R2-AWY = PUM1 PUF domain R2-AWY (Homo sapiens, UniProt Q14671 828-1176, N899A;Y900W;Q903Y)
Procedure, shortened: as §1

PUM1 PUF domain R5-RND = PUM1 PUF domain R5-RND (Homo sapiens, UniProt Q14671 828-1176, C1007R;R1008N;Q1011D)
Procedure, shortened: as §1

PUM1 PUF domain R3-FCS = PUM1 PUF domain R3-FCS (Homo sapiens, UniProt Q14671 828-1176, C935F;R936C;Q939S)
Procedure, shortened: as §1

PUM1 PUF domain R1-NKR = PUM1 PUF domain R1-NKR (Homo sapiens, UniProt Q14671 828-1176, S863N;R864K;Q867R)
Procedure, shortened: as §1

PUM1 PUF domain R3-VYD = PUM1 PUF domain R3-VYD (Homo sapiens, UniProt Q14671 828-1176, C935V;R936Y;Q939D)
Procedure, shortened: as §1

PUM1 PUF domain R3-GFL = PUM1 PUF domain R3-GFL (Homo sapiens, UniProt Q14671 828-1176, C935G;R936F;Q939L)
Procedure, shortened: as §1

PUM1 PUF domain R5-AFY = PUM1 PUF domain R5-AFY (Homo sapiens, UniProt Q14671 828-1176, C1007A;R1008F;Q1011Y)
Procedure, shortened: as §1

PUM1 PUF domain R3-SRL = PUM1 PUF domain R3-SRL (Homo sapiens, UniProt Q14671 828-1176, C935S;Q939L)
Procedure, shortened: as §1

PUM1 PUF domain R3-CFD = PUM1 PUF domain R3-CFD (Homo sapiens, UniProt Q14671 828-1176, R936F;Q939D)
Procedure, shortened: as §1

Sequence: GGCUAGAACUAGUGGAUCCCCCGGCGCCCGGCGGCUCGAGCCCGGGUAAGUGAAAAUAGUCUGCAUGCCGCCGGGCGCCAUGCCUGCAGGUCGACUCUAGAAAACAUG
- binding signal (PUM1 PUF domain R6-DWE): 2.98 log2 enrichment (interaction score)
- binding signal (PUM1 PUF domain R6-VYL): 6.07 log2 enrichment (interaction score)

Sequence: GGCUAGAACUAGUGGAUCCCCCGGCGCCCGGCGGCUCGAGCCCGGGUAAGUGUGAAUAGUCUGCAUGCCGCCGGGCGCCAUGCCUGCAGGUCGACUCUAGAAAACAUG
- binding signal (PUM1 PUF domain R5-QVI): 4.41 log2 enrichment (interaction score)

Sequence: GGCUAGAACUAGUGGAUCCCCCGGCGCCCGGCGGCUCGAGCCCGGGUAAGUGUUAAUAGUCUGCAUGCCGCCGGGCGCCAUGCCUGCAGGUCGACUCUAGAAAACAUG
- binding signal (PUM1 PUF domain R5-RMC): 3.38 log2 enrichment (interaction score)
- binding signal (PUM1 PUF domain R5-PRD): 3.07 log2 enrichment (interaction score)
- binding signal (PUM1 PUF domain R5-TAR): 1.21 log2 enrichment (interaction score)
- binding signal (PUM1 PUF domain R5-RAK): 3.4 log2 enrichment (interaction score)

Sequence: GGCUAGAACUAGUGGAUCCCCCGGCGCCCGGCGGCUCGAGCCCGGGUAAGUGUACAUAGUCUGCAUGCCGCCGGGCGCCAUGCCUGCAGGUCGACUCUAGAAAACAUG
- binding signal (PUM1 PUF domain R4-WGT): 2.69 log2 enrichment (interaction score)
- binding signal (PUM1 PUF domain R4-NRV): 1.97 log2 enrichment (interaction score)
- binding signal (PUM1 PUF domain R4-WGR): 3.78 log2 enrichment (interaction score)

Sequence: GGCUAGAACUAGUGGAUCCCCCGGCGCCCGGCGGCUCGAGCCCGGGUAAGUGUAAAUUGUCUGCAUGCCGCCGGGCGCCAUGCCUGCAGGUCGACUCUAGAAAACAUG
- binding signal (PUM1 PUF domain R1-QVR): 1.47 log2 enrichment (interaction score)

Sequence: GGCUAGAACUAGUGGAUCCCCCGGCGCCCGGCGGCUCGAGCCCGGGUAAGUGUAAAAAGUCUGCAUGCCGCCGGGCGCCAUGCCUGCAGGUCGACUCUAGAAAACAUG
- binding signal (PUM1 PUF domain R2-AWY): 3.08 log2 enrichment (interaction score)

Sequence: GGCUAGAACUAGUGGAUCCCCCGGCGCCCGGCGGCUCGAGCCCGGGUAAGUGUCAAUAGUCUGCAUGCCGCCGGGCGCCAUGCCUGCAGGUCGACUCUAGAAAACAUG
- binding signal (PUM1 PUF domain R5-RMC): 3.26 log2 enrichment (interaction score)
- binding signal (PUM1 PUF domain R5-PRD): 2.8 log2 enrichment (interaction score)
- binding signal (PUM1 PUF domain R5-TAR): 5.36 log2 enrichment (interaction score)
- binding signal (PUM1 PUF domain R5-RND): 5.27 log2 enrichment (interaction score)
- binding signal (PUM1 PUF domain R5-RAK): 3.03 log2 enrichment (interaction score)

Sequence: GGCUAGAACUAGUGGAUCCCCCGGCGCCCGGCGGCUCGAGCCCGGGUAAGUGUAAGUAGUCUGCAUGCCGCCGGGCGCCAUGCCUGCAGGUCGACUCUAGAAAACAUG
- binding signal (PUM1 PUF domain R3-FCS): 5.25 log2 enrichment (interaction score)

Sequence: GGCUAGAACUAGUGGAUCCCCCGGCGCCCGGCGGCUCGAGCCCGGGUAAGUGUAAAUGGUCUGCAUGCCGCCGGGCGCCAUGCCUGCAGGUCGACUCUAGAAAACAUG
- binding signal (PUM1 PUF domain R1-NKR): 1.8 log2 enrichment (interaction score)

Sequence: GGCUAGAACUAGUGGAUCCCCCGGCGCCCGGCGGCUCGAGCCCGGGUAAGUGUAAAUAGUCUGCAUGCCGCCGGGCGCCAUGCCUGCAGGUCGACUCUAGAAAACAUG
- binding signal (PUM1 PUF domain R3-VYD): 6.46 log2 enrichment (interaction score)
- binding signal (PUM1 PUF domain R3-GFL): 4.38 log2 enrichment (interaction score)
- binding signal (PUM1 PUF domain R4-WGT): 3.43 log2 enrichment (interaction score)
- binding signal (PUM1 PUF domain R5-PRD): 3.41 log2 enrichment (interaction score)
- binding signal (PUM1 PUF domain R5-AFY): 2.38 log2 enrichment (interaction score)
- binding signal (PUM1 PUF domain R4-NRV): 1.46 log2 enrichment (interaction score)
- binding signal (PUM1 PUF domain R5-RND): 0.31 log2 enrichment (interaction score)
- binding signal (PUM1 PUF domain R3-SRL): 3.65 log2 enrichment (interaction score)
- binding signal (PUM1 PUF domain R4-WGR): 0.32 log2 enrichment (interaction score)
- binding signal (PUM1 PUF domain R6-VYL): 0.58 log2 enrichment (interaction score)
- binding signal (PUM1 PUF domain R3-CFD): 3.85 log2 enrichment (interaction score)

Sequence: GGCUAGAACUAGUGGAUCCCCCGGCGCCCGGCGGCUCGAGCCCGGGUAAGUGUAAUUAGUCUGCAUGCCGCCGGGCGCCAUGCCUGCAGGUCGACUCUAGAAAACAUG
- binding signal (PUM1 PUF domain R3-GFL): 2.59 log2 enrichment (interaction score)
- binding signal (PUM1 PUF domain R3-SRL): 1.51 log2 enrichment (interaction score)

Sequence: GGCUAGAACUAGUGGAUCCCCCGGCGCCCGGCGGCUCGAGCCCGGGUAAGUGUAUAUAGUCUGCAUGCCGCCGGGCGCCAUGCCUGCAGGUCGACUCUAGAAAACAUG
- binding signal (PUM1 PUF domain R4-WGT): 4.02 log2 enrichment (interaction score)
- binding signal (PUM1 PUF domain R4-NRV): 2.52 log2 enrichment (interaction score)
- binding signal (PUM1 PUF domain R4-WGR): 3.49 log2 enrichment (interaction score)

Sequence: GGCUAGAACUAGUGGAUCCCCCGGCGCCCGGCGGCUCGAGCCCGGGUAAGUGUAAAUCGUCUGCAUGCCGCCGGGCGCCAUGCCUGCAGGUCGACUCUAGAAAACAUG
- binding signal (PUM1 PUF domain R1-QVR): 3.01 log2 enrichment (interaction score)
- binding signal (PUM1 PUF domain R1-NKR): 3.94 log2 enrichment (interaction score)
